Measurements from PubChem BioAssay AID493169 (National Center for Advancing Translational Sciences (NCATS), 2011).
Inconclusive results are not listed. Unmarked numbers belong to inactive results. The source made the active and inactive calls. Calls follow the shape of the dose curve; as a rule, active = well fitted inhibition curve with a large enough effect; inconclusive = small, poorly fitted or top-dose-only effect; inactive = flat fitted curve, though single readings scatter.

assay: CHOP2 Reporter Counterscreen Assay for Inhibitors of Ubiquitin-specific Protease USP2a; conditions: purified enterokinase, fluorogenic substrate, 485/531 nm; series mostly up to 38.3 µM; activity change, negative = inhibition: at the top concentration;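 also: activated enterokinase alone at 50 pM in a cell-free format rather than USP2a or CHOP2; nearly all actives have a fitted effect of over 55% in size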
Excerpt: NIH Molecular Libraries Probe Centers Network [MLPCN] NIH Chemical Genomics Center [NCGC] MLPCN Grant: XO1-MH079852-01 PI Name: Nicholson, Ben. Progenra Inc, Malvern, PA NCGC Assay Overview: Homeostasis of cellular proteins is maintained through a combination of synthesis and degradation. The pathway that accounts for the majority of protein degradation is the ubiquitin-proteasomal pathway. Ubiquitin (Ub) is highly conserved in all cells and the generation of a multi-Ub chain typically targets proteins for degradation by the proteasome. However, ubiquitination is highly reversible and dynamic. Deubiquitination, the reverse process, is catalyzed through the action of enzymes referred to as isopeptidases or deubiquitinating enzymes (DUBs). This group of enzymes is collectively responsible for maintaining adequate pools of free ubiquitin and regulating the ubiquitination status of cellular proteins. The class of DUBs referred to as the ubiquitin-specific proteases (USP) family functions endoproteolytically to cleave Ub chains from a wide range of protein substrates. USP2a deubiquitinates fatty acid synthase (FASN) which has recently been identified as an emerging oncology target. To identify inhibitors of USP2a a cell-free assay was employed. This assay is a counterscreen against the reporter enzyme used to measure USP2a activity in the primary qHTS assay. The reporter enzyme is a protease (enterokinase, EK; EC 3.4.21.9), which is activated when a Ub sequence is cleaved by USP2a. The counterscreen assay is performed in the same buffer and conditions as the primary USP2a coupled assay but uses fully activated EK alone. The assay gives a fluorescent read-out at excitation/emission wavelengths of 485/531. The assay was provided by Progenra, Inc. and has been licensed for sale by LifeSensors, Inc.
NCGC Assay Protocol: The assay buffer, prepared fresh at the day of the assay, contains 20mM Tris-HCl pH 8.0, 2mM CaCl2, 2mM beta-Mercaptoethanol, 0.05% CHAPS. 3uL of 100 pM EK (50 pM final) was dispensed into a medium-binding black solid Kalypsys 1,536 well plate using the Kalypsys dispenser. The assay plate was then pinned with 23nL compounds in DMSO with the Kalypsys pintool in columns 5-48 (0.3% final DMSO concentration). The negative control was buffer/DMSO only in column 3. The assay plate is incubated at RT for 30min. Subsequently, 3uL of reporter substrate (25nM final) were dispensed into the plate using the Kalypsys dispenser. Plates were read after 10 min at RT on a ViewLux (Perkin Elmer) plate reader using the following wavelengths: Ex 485nm /Em 531nm. Data were normalized to the AC100 inhibition (buffer alone). Concentration-response curves were fitted to the normalized data and the concentration-response curves were then classified based on curve quality (r2), response magnitude and degree of measured activity. The time zero reading was used to flag fluorescence artifacts.
% is scaled to controls: 0 for no effect and ±100 for the full control effect; potency is read from the fitted curve at half-maximal effect.

| Structure (SMILES) | activity change, negative = inhibition [%] | Potency |
| --- | --- | --- |
| CCOc1cccc(NC(=O)/C(C#N)=C\c2cn(CC(=O)O)c3ccccc23)c1 | -10.4 |  |
| CN(C)CCOCCP(=O)(c1ccccc1)c1ccccc1 | 3.1 |  |
| O=C(Nc1cccc(Cl)c1)Nc1nnc(CC2=CCCCC2)s1 | 2.28 |  |
| N=C1C(c2nc3ccccc3c(=O)[nH]2)=C(O)CN1CCc1ccccc1 | 0.564 |  |
| Cc1cc(=O)oc(C)c1C(=O)NCCc1ccccc1 | 1.21 |  |
| Cc1ccc(CNC(=O)CCNS(=O)(=O)c2ccc(C)cc2)cc1 | 2.86 |  |
| C=CCOc1cccc(C2C(C(=O)c3ccco3)=C(O)C(=O)N2CCN(CC)CC)c1 (stereo not given) | 2.38 |  |
| CCCCC(OC(=O)c1cc2occc2n1C)C(=O)NCC1CCCO1 (stereo not given) | 1.57 |  |
| COC(=O)C1Sc2[nH]c(=O)sc2C(c2ccc(Cl)cc2)C1C(=O)OC (stereo not given) | -1.17 |  |
| CCOC(=O)N1CCN(C(=O)c2cc3c(ccc4ccccc43)oc2=O)CC1 | -1.78 |  |
| CN(C)S(=O)(=O)c1cccc(NC(=S)NNC(=O)c2cc3ccccc3cc2O)c1 | -15.3 |  |
| COc1ccc2nc(C)cc(SCC(=O)N/N=C/c3c(OC)ccc4ccccc34)c2c1 | -0.214 |  |
| C[C@@H]1CN([C@@H](C)CO)C(=O)c2cc(NC(=O)CCC(F)(F)F)ccc2O[C@H]1CN(C)S(=O)(=O)c1ccc(Cl)cc1 | 1.64 |  |
| N#Cc1cccc(C(=O)N(CCc2ccccc2)Cc2cccs2)c1 | 1.74 |  |
| O=C1CCCc2nc(N3CCN(c4ccccc4)CC3)ncc21 | 3.25 |  |
| COc1cc(C(c2c(C)[nH][nH]c2=O)c2c(C)[nH][nH]c2=O)ccc1OCc1ccc([N+](=O)[O-])cc1 | -5.71 |  |
| O=C(NCCOC(=O)c1ccccc1C(=O)OCCNC(=O)c1cccnc1)c1cccnc1 | -0.228 |  |
| CC(=O)COc1ccc2c(-c3ccccc3)cc(=O)oc2c1 | -0.186 |  |
| Cc1ccc(S(=O)(=O)N2CCOCC2)cc1NC(=O)CN1C(=O)NC(C)(c2ccc(Cl)cc2Cl)C1=O (stereo not given) | -0.725 |  |
| COc1ccc(C(=O)N/C(=C\c2cccs2)C(=O)N2CCN(C)CC2)cc1OC | 0.95 |  |

| Structure (SMILES) | activity change, negative = inhibition [%] | Potency |
| --- | --- | --- |
| CCOC(=O)C1CCN(CC(O)COc2ccc(C(C)(C)C)cc2)CC1 (stereo not given) | 1.27 |  |
| CC(C)n1nc(C(=O)Nc2ccccc2N2CCOCC2)c2ccccc2c1=O | 2.45 |  |
| COC(=O)c1c(O)c2c([nH]c1=O)CCCC2 | 3.84 |  |
| COc1ccc(OC)c(Nc2ccc(Nc3cc(OC)ccc3OC)nn2)c1 | -0.301 |  |
| CCCCCCCCCCOC(=O)Cn1c(COc2ccc(Cl)cc2)[n+](C)c2ccccc21 |  | 8.91 µM (active) |
| COc1cc(OC)cc(-c2c(C#Cc3ccsc3)c3cc(-c4ccc(OC)c(OC)c4)ccc3n2C)c1 | 5.46 |  |
| Cc1cc(SCC(=O)NC2CCCCC2)nc2ccccc12 | 1.52 |  |
| COCCCNCCCOc1ccc(C)cc1Br | 6.77 |  |
| CCC(C)c1ccc(O)c(N)c1 (stereo not given) | 3.62 |  |
| Cn1c(C(=O)N2CCN(Cc3ccc4c(c3)OCO4)CC2)cc2sccc21 | 2.17 |  |
| CC(NC(=O)COc1ccccc1-c1ccccc1)c1ccccc1 (stereo not given) | -0.69 |  |
| O=C(Nc1ccc2nc(-c3ccco3)c(-c3ccco3)nc2c1)N1CCN(c2ccccn2)CC1 |  | 2.82 µM (active) |
| O=C(COC(=O)c1cc(-c2ccc(Cl)s2)nc2ccccc12)NCc1ccco1 |  | 10 µM (active) |
| CSC1=NCCN1C(=O)Cc1ccc(F)cc1 | -0.64 |  |
| O=C(CCc1nc(-c2ccccc2F)no1)NC1CCCCCC1 | 1.18 |  |
| O=c1cc(CO)oc(CN2CCN(Cc3ccccc3)CC2)c1O | 5.35 |  |
| Cc1onc(-c2ccccc2)c1C(=O)N1CCN(C)CC1 | 1.29 |  |
| O=C(N/N=C/C=C/c1ccccc1)c1ccncc1 | 6.48 |  |
| C#CCOCCOCCOCCNc1nc(N2CCN(C(=O)CCCCCCCCCCNC(=O)[C@@H](CCC(=O)O)n3cc(CCCCCN)nn3)CC2)nc(N2CCN(C(=O)CCCCCCCCCCNC(=O)[C@H](CCCCN)n3cc(C[C@@H](C)CC)nn3)CC2)n1 |  | 5.62 µM (active) |
| CC(=O)c1ccc(Nc2ncnc3c2oc2ccccc23)cc1 | -0.29 |  |
